This note sets out measurements from PubChem BioAssay.

Assay [1] in a line: rapamycin-like changes in RPL19A-GFP expression – cell-based, S. cerevisiae, multiplex flow cytometry, primary screen (AID 1862; in the data active = percent of DMSO control GFP below about 86%;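 note: lower values mimic rapamycin by blocking the RPL19A rise seen in DMSO cells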). The note with it: S. cerevisiae RPL19A-GFP strain, flow cytometry fluorescence, 3 h; at 10 µM; stronger effect = lower value. (In general: In flow cytometry, cells or beads pass a laser one at a time.)
Assay [2] is described as follows: TOR pathway GLN3 branch reporter MEP2-GFP changes – S. cerevisiae, multiplex flow cytometry, primary screen (AID 1867;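 active = GFP response, as percent of the DMSO control, above the screen-wide mean plus 3 SD, about 139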;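 note: median GFP channel fluorescence of barcode-gated MEP2-GFP cells measured by flow cytometry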). Conditions: S. cerevisiae MEP2-GFP strain, 3 h, at 10 µM, stronger effect = higher value, 100% means same as DMSO wells.
The nature of assay [3]: TOR pathway RTG branch CIT2 reporter changes – S. cerevisiae, GFP fusion, multiplex flow cytometry, primary screen (AID 1870;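 active = percent response above a set limit, the screen-wide mean plus 3 SD, cut at about 130% in these data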;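 note: barcoded CIT2-GFP strain pooled with four other GFP strains with rapamycin as positive control; median GFP fluorescence per well over plate mean of DMSO wells so 100% = DMSO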). Conditions: S. cerevisiae CIT2-GFP expression, 3 h, at 10 µM, stronger effect = higher value.
Assay [4] in a line: TOR pathway LAP4-GFP level changes – S. cerevisiae, multiplex flow cytometry, primary screen (AID 1873;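 active = GFP signal, as percent of the solvent control, above the screen mean plus 3 SD, about 149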). The note with it: S. cerevisiae LAP4-GFP expression, 3 h, at 10 µM, stronger effect = higher value.
A short description of assay [5]: yeast AGP1-GFP level changes, GLN3 branch – cell-based, multiplex flow cytometry, S. cerevisiae, primary screen (AID 1887;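 active = GFP signal above the screen-wide mean plus 3 SD, that is over about 124.5% of the solvent control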;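 note: AGP1-GFP fusion strain of S. cerevisiae within a five-strain barcoded multiplex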). Conditions: 3 h, at 10 µM, stronger effect = higher value.
The nature of assay [6]: reduced mouse 2C T cell binding to pMHC/ICAM-1 vesicles – MLPCN validation set, flow cytometry, LFA-1/ICAM-1 modulator project, pilot screen (AID 2523;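 active = response below a set limit, under 55% cells CD8-positive and vesicle-bound, and CD8 cells' 90th-percentile brightness under 279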;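 for vesicle binding response: mean PE anti-B7-1 fluorescence of CD8+ cells relative to row control; 100% = QL9-loaded vesicles with DMSO vehicle in the same plate row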). Conditions: 2C mouse CD8+ T cells, at 7 µM, stronger effect = lower value; double positive events: measured here: CD8+/vesicle+ event percentage.
In assay [7] the target is Integrin beta-1 (Homo sapiens) + Integrin alpha-4 (Homo sapiens) (UniProt P13612+P05556). In words: alpha4beta1 integrin LIBS antibody binding reduction – U937 cells, HUTS-21 mAb, flow cytometry, validation set, VLA-4 allosteric modulator project, pilot screen (AID 2674;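 active = inhibition above 50%, about 3 SD of the validation set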;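 note: antibody binding induced by the VLA-4 ligand LDV present at three times its Kd; 0% = LDV ligand with antibody and no compound and 100% = antibody without LDV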). The note with it: HUTS-21 LIBS mAb binding, at 6.7 µM, stronger effect = higher value, binding induced by LDV ligand.
Integrin beta-1 (Homo sapiens) + Integrin alpha-4 (Homo sapiens), sequence (P05556 whole entry, looked up): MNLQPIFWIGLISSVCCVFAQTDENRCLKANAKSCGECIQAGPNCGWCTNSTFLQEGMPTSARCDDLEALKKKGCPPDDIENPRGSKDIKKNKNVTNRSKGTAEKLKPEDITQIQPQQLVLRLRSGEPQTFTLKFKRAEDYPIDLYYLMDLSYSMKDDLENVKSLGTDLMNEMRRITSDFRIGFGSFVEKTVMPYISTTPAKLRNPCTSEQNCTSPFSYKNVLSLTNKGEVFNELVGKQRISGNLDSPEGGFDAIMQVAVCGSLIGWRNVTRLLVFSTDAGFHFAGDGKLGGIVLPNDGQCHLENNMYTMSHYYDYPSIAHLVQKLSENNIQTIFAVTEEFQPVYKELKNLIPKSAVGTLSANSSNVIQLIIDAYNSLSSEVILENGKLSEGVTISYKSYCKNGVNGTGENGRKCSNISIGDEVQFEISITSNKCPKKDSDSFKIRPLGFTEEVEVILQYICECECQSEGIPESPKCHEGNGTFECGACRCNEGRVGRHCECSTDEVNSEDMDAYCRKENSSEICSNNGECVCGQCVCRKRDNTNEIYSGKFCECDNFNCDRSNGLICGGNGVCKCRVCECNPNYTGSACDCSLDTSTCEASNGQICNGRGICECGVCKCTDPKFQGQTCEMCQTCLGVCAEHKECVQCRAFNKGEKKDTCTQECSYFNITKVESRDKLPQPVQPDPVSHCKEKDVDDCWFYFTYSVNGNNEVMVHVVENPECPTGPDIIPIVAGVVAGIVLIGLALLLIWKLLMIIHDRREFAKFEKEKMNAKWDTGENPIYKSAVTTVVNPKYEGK
Integrin beta-1 (Homo sapiens) + Integrin alpha-4 (Homo sapiens), sequence (P13612 whole entry, looked up): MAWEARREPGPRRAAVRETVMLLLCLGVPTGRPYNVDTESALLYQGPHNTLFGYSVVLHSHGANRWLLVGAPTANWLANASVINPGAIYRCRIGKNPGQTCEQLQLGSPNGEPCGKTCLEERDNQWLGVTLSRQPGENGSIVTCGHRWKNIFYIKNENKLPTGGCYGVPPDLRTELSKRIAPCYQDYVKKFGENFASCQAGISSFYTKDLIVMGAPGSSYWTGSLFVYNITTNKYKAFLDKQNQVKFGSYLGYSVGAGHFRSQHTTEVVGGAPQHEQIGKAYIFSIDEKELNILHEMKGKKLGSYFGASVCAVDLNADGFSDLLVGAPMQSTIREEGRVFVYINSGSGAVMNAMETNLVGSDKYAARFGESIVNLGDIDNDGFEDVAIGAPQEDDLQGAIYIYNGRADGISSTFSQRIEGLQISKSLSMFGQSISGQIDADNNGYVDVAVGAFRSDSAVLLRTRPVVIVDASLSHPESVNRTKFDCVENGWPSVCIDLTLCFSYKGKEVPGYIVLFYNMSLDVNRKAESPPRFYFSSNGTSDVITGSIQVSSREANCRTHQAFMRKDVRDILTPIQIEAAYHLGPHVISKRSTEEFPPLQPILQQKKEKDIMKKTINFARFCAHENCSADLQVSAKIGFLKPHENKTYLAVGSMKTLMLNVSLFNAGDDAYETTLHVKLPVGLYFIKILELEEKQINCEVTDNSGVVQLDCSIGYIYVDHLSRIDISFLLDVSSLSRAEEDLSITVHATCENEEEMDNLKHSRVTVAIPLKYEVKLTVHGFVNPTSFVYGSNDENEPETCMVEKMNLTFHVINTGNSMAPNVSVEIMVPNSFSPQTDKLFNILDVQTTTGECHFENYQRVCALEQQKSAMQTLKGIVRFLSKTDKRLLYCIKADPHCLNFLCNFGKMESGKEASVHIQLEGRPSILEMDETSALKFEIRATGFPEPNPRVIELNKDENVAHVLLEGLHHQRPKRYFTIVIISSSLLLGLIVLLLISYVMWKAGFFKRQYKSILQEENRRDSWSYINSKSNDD

The nature of assay [8]: calorie-restriction mimetic ROS inhibitors, yeast – validation compound set, pilot screen (AID 2706;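 active = superoxide response below 65% of plate, a cut near 3 SD across the whole screen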;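 note: yeast exposed to compound for one week at 30 degrees C before staining; 100% = mean of all compound wells on the same plate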). Conditions: S. cerevisiae aging, superoxide DHE fluorescence; at 10 µM; stronger effect = lower value.
The target of assay [9] is Beta-adrenergic receptor kinase 1 (Homo sapiens) (UniProt P25098). In words: GRK2 binders displacing RNA aptamer, biochemical, validation, human GRK2, bead flow cytometry (AID 488806;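 active = aptamer binding inhibition above 30%, about 3 SD of noise from non-fluorescent compounds; inactive = inhibition at or below 30%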). Conditions: bead-bound GRK2, FAM-aptamer displacement, at 10 µM, stronger effect = higher value.
Beta-adrenergic receptor kinase 1 (Homo sapiens), sequence (P25098 whole entry, looked up): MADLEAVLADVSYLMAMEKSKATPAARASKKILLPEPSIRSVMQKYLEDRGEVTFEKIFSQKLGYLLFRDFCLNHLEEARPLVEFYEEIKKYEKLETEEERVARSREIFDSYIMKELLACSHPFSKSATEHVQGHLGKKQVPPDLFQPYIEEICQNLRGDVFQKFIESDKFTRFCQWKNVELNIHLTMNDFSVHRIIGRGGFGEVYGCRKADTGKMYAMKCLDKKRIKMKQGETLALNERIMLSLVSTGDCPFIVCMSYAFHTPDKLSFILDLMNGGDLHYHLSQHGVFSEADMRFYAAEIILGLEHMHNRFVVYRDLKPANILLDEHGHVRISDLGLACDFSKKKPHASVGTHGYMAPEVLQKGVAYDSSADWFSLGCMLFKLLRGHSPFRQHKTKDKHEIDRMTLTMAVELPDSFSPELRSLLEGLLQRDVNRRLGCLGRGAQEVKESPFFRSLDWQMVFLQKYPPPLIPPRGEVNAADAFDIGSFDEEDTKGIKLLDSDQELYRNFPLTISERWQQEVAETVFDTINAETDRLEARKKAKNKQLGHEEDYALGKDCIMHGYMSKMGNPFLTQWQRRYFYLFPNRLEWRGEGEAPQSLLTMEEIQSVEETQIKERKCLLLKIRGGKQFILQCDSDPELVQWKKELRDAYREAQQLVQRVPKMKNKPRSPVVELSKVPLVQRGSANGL
Assay [10] deals with Beta-2 adrenergic receptor (Homo sapiens) (UniProt P07550). In words: agonist-induced loss of surface beta2AR – cell-based, FAP fluorogen, flow cytometry, validation set, pilot screen (AID 504459;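 active = percent response above 42, roughly 3 SD of non-fluorescent test compounds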;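 note: agonist-driven loss of surface beta2AR via internalization measured by FAP dye flow cytometry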). The note with it: Am2.2-beta2AR cells, at 10 µM, stronger effect = higher value.
Beta-2 adrenergic receptor (Homo sapiens), sequence (P07550 whole entry, looked up): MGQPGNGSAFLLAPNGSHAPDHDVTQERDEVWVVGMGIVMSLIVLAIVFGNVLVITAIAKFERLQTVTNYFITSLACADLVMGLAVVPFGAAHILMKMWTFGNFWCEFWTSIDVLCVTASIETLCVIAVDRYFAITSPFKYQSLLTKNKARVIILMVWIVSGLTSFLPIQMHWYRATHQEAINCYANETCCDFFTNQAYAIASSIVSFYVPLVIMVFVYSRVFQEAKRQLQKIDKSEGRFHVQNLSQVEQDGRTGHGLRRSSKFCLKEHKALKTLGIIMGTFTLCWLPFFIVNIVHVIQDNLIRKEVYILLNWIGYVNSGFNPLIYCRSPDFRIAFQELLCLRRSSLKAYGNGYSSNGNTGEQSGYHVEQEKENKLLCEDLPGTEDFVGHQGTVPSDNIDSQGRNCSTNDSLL
The target in assay [11] is AP-2 complex subunit beta (Homo sapiens) (UniProt P63010). In words: beta-arrestin/AP2 interaction blockers – biochemical, validation set, GST-AP2 beads, flow cytometry, pilot screen (AID 504541;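 active = inhibition above 54%, about 3 SD of non-fluorescent compounds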;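 note: AP2 carries R879A mutation and is captured from E. coli lysate; bead-bound FITC arrestin peptide fluorescence measuring arrestin peptide binding to AP2; 0% = DMSO wells and 100% = excess unlabeled arrestin peptide control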). Conditions: FITC arrestin peptide, at 10 µM, stronger effect = higher value, AP2 beta2 appendage fragment, R879A mutant.
AP-2 complex subunit beta (Homo sapiens), sequence (P63010 whole entry, looked up, the tested form may be a part, one chain of several): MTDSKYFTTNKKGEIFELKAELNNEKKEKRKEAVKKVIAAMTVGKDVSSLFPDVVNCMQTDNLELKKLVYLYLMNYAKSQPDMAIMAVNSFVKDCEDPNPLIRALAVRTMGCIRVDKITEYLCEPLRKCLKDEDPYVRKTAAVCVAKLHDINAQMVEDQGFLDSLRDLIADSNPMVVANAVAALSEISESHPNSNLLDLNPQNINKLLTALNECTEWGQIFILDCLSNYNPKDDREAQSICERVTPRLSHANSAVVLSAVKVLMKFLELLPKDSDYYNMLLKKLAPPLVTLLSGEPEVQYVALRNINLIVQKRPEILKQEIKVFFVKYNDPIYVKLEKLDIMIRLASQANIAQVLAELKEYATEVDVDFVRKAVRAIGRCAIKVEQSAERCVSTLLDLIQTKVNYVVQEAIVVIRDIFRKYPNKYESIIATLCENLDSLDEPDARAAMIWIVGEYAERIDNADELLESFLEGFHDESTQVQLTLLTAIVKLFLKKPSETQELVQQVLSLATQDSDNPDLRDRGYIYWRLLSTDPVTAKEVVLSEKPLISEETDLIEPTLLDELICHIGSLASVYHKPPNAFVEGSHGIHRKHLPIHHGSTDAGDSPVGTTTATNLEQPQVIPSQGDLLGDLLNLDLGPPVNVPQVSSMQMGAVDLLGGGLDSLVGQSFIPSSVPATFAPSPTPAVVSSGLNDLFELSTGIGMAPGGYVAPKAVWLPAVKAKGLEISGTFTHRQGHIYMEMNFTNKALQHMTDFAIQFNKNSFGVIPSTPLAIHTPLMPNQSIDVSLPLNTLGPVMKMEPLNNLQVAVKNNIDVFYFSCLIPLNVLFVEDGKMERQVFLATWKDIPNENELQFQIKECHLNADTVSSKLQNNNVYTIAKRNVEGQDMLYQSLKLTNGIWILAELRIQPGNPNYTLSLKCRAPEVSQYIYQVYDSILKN
Assay [12] is described as follows: cytosolic pH regulators acting via V-ATPase – S. cerevisiae, pHLuorin, HTS validation (AID 504600).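 Note: plate controls were DMSO for no effect and reference compound for full effect.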 The note with it: V-ATPase proton transport, at 10 µM, stronger effect = higher value.
In assay [13] the test system is anti-desmoglein-3 scFv antibody binding to human DSG3. In words: blockers of pathogenic pemphigus antibody–desmoglein-3 binding – biochemical, validation compound set, bead-based, flow cytometry, pilot screen (AID 588368;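 active = binding below the plate cutoff, the plate median minus 3 SD, with a reading above zero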;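 note: signal is the median channel fluorescence of bead-bound GFP antibody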). The note with it: Protein G beads, DSG3-Fc, scFv-GFP binding, at 10 µM, stronger effect = lower value.
Assay [14] is described as follows: Nile Red efflux blockade in pump-expressing yeast – validation compound set, multiplex, phenotypic, pilot screen (AID 588506;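 active = efflux inhibition above 0.42, the validation set average plus 4 SD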;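 note: Nile Red retained in cells so higher fluorescence means more efflux inhibition; 0 = negative control wells and 1 = enniatin B 25 µM full block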). Conditions: S. cerevisiae pump-expressing triplex, Nile Red efflux flow cytometry; at 10 µM; stronger effect = higher value; the pumps come from Candida albicans.
Assay [15] deals with ATP-binding cassette sub-family B member 6 (Homo sapiens) (UniProt Q9NP58). In words: blockers of ABCB6-driven porphyrin uptake – K562-ABCB6 cells, flow cytometry, validation set, pilot screen (AID 588550;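 active = inhibition above the screen-wide mean plus 3 SD, about 51%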;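 note: 0% = DMSO wells and 100% = benzethonium chloride 70 µM positive control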). The note with it: K562-ABCB6 porphyrin accumulation, 1 h, at 10 µM, stronger effect = higher value.
ATP-binding cassette sub-family B member 6 (Homo sapiens), sequence (Q9NP58 whole entry, looked up): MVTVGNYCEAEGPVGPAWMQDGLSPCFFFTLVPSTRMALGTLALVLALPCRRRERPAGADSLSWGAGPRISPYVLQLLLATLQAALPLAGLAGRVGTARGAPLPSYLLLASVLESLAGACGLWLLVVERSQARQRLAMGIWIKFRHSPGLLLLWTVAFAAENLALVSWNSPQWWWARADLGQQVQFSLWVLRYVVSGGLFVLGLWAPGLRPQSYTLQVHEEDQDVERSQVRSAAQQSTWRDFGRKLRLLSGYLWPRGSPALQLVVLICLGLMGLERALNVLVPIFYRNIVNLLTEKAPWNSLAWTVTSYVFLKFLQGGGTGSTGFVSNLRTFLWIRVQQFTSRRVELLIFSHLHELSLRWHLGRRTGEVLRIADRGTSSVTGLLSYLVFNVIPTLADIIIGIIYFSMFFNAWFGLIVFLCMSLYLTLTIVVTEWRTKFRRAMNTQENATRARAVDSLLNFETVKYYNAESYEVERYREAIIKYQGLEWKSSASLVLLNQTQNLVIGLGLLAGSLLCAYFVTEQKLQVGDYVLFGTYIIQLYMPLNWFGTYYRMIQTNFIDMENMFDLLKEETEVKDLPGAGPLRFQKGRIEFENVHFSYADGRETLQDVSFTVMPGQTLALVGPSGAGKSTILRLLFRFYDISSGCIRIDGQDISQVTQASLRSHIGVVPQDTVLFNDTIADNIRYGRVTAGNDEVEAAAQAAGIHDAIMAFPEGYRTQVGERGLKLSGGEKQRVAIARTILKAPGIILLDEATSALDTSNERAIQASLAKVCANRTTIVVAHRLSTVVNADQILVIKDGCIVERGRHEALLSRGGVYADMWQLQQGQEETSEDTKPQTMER
A short description of assay [16]: AML differentiation inducers, ER-HoxA9 marrow cells – cell-based, GFP/MAC1 double positive, flow cytometry, validation set, primary screen (AID 588685;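 active = differentiation response of at least 50%, scaled between solvent and reference control, from cells with both markers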;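 note: compound exposure lasts four days before antibody staining and flow analysis; 0% = DMSO wells and 100% = 5 µM fulvestrant positive control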). The note with it: stronger effect = higher value, normalized: vehicle 0, fulvestrant 100.

Results filed as inconclusive are left out. Active and inactive are the calls of the source. Cut-off read from the data, not from the text of the source, unless noted: active = response above about 15%; inactive = the rest.

`Nc1cnn(C2OC(CO)C(O)C2O)c(=O)n1` (stereo not drawn): in [1], the percent of DMSO control GFP is 102% (inactive). Further, the figures for the GFP response vs DMSO in assay [2] and in [4] were 108% (inactive) and 102% (inactive), respectively. The percent response of DMSO control in assay [3] was 100% (inactive). The GFP response, % of DMSO in [5] is 99.4% (inactive). Besides, in assay [6], the double positive events was found to be 63.4%. Also, in assay [6], the vesicle binding response is 463% (inactive). Moreover, the inhibition (in general, the change of the read-out against control, counted positive when it falls) in assay [7] is -13.9% (inactive); in assay [11], 1.7% (inactive); in [15], 0% (inactive). Besides, in assay [8], the superoxide response (% of plate) is 99.1% (inactive). Also, the aptamer binding inhibition in assay [9] is 3% (inactive). The response is -1.33% (inactive) in assay [10] and 0.15% (inactive) in assay [12]. In assay [13], the binding (% of control) was 97.7% (inactive). For the same compound, the efflux inhibition (fraction of control) in [14] is 0.11 (inactive). Also, the differentiation response in assay [16] is -8.55% (inactive).
In the case of `CSc1ccc(CN2CCN(CCC(C)C)C(CCO)C2)cc1` (stereo not drawn), the percent of DMSO control GFP in [1] was 101% (inactive). The GFP response vs DMSO in assay [2] is 106% (inactive); in assay [4] it was 117% (inactive). Also, the percent response of DMSO control in assay [3] is 109% (inactive). In addition, the GFP response, % of DMSO in assay [5] is 131% (active). In [6], this compound registered a double positive events of 61.2%. Besides, the vesicle binding response in [6] is 199% (inactive). Moreover, the inhibition in assay [7] is 4.84% (inactive); in assay [11], -9.19% (inactive); in assay [15], 0% (inactive). In addition, the superoxide response (% of plate) in assay [8] was 91.4% (inactive). Moreover, the aptamer binding inhibition in [9] is -1% (inactive). The response in assay [10] was -11.6% (inactive); in [12], 2.63% (inactive). In addition, the binding (% of control) in [13] is 102% (inactive). The efflux inhibition (fraction of control) in assay [14] is -0.09 (inactive). Also, the differentiation response in assay [16] was -5.97% (inactive).
Turning to `CC12COC3(C(=O)Nc4ccc(F)cc4)CC1CCC32C` (stereo not drawn), in assay [1], the percent of DMSO control GFP is 94.2% (inactive). The GFP response vs DMSO in [2] was 126% (inactive); in assay [4], 73.7% (inactive). For the same compound, the percent response of DMSO control in assay [3] is 107% (inactive). Further, in assay [5], the GFP response, % of DMSO is 85.9% (inactive). For the same compound, the double positive events in [6] came to 65.7%. Further, the vesicle binding response in assay [6] was 157% (inactive). Moreover, the values for the inhibition in [7], in assay [11] and in [15] were 8.4% (inactive), -2.28% (inactive) and 10% (inactive), respectively. The superoxide response (% of plate) in assay [8] is 99.2% (inactive). Also, in assay [9], the aptamer binding inhibition was 1% (inactive). Further, the response in [10] is -12.6% (inactive); in [12], -3.14% (inactive). In addition, the binding (% of control) in [13] was 102% (inactive). Moreover, in assay [14], the efflux inhibition (fraction of control) was 0.3 (inactive). Moreover, the differentiation response in [16] was -1.64% (inactive).
As for `COc1cccc(=O)c2c(C)n(CC(=O)c3ccccc3)c(C)c12`, the percent of DMSO control GFP in assay [1] is 100% (inactive). The GFP response vs DMSO is 102% (inactive) in [2] and 113% (inactive) in assay [4]. In addition, in [3], the percent response of DMSO control was 95.1% (inactive). Besides, the GFP response, % of DMSO in assay [5] is 113% (inactive). In assay [6], this compound registered a double positive events of 58.2%. For the same compound, in assay [6], the vesicle binding response was 203% (inactive). Besides, the inhibition in assay [7] is -72.7% (inactive); in assay [11], -9.87% (inactive); in [15] it was -32% (inactive). For the same compound, the superoxide response (% of plate) in [8] was 96.3% (inactive). Besides, the aptamer binding inhibition in assay [9] is -1% (inactive). The response in [10] was -13.2% (inactive); in assay [12] it was 2.5% (inactive). The binding (% of control) in assay [13] is 98.8% (inactive). Besides, the efflux inhibition (fraction of control) in assay [14] is 0.33 (inactive). For the same compound, the differentiation response in assay [16] is -2.03% (inactive).
